This is a sample that favours compounds with a hit; in the whole collection about 1.8% have one here.
EP2 mod: modulates human prostaglandin E2 receptor EP2 signaling. P43116. AID 940. induction, % at 25 µM. EP2-expressing cells, cAMP HTRF FRET, PGE2 co-stimulation. hit rate 0.83% among 260,000;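 active means compounds whose cAMP rise, as percent of the full-agonist control response, exceeds 60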;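 further: rat C6 glioma line stably carrying human EP2 under a CMV promoter; the protocol text gives 20 µM as final concentration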
PGE2 EP2 inh: inhibitors of human EP2 prostaglandin E2 receptor; P43116; C6 glioma cells expressing human EP2, cAMP TR-FRET; cells stimulated with saturating PGE2; inhibition, % at 25 µM; hit rate 0.52% among 260,000; AID 1422;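 active means percent inhibition above 40 after rounding to a whole number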;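 further: rat C6 glioma host cells with rolipram phosphodiesterase inhibitor present; the protocol text gives 20 µM as final concentration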
eIF4E-4G inh: blocks eIF4E binding to eIF4G; P63073+Q04637; TR-FRET eIF4E-eIF4GI(517-606) binding, 2 h; inhibition, % at 21.7 µM; hit rate 0.37% among 220,000;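 active means inhibition above about 30%, limit read from the data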
PERK inh: inhibitors of human PERK kinase. Q9NZJ5. CHO PERK-DD fusion, SEAP luminescence translation reporter. inhibition, % at 5.6 µM. hit rate 0.17% among 220,000;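 active means inhibition above the mean inhibition of all tested compounds plus 3 SD, set separately per screening campaign, cut at about 2.9% in these data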;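 further: PERK kinase domain activated by AP20187 dimerizer at 100 nM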
Of the large screens only hits and unclear results are named; the others gave an inactive call; ! = not active in a repeat; [ ] = remark or other dose.

O=C1/C(=C/c2cccnc2)Sc2ccccc21	PGE2 EP2 inh 49
O=C1c2ccccc2C(=O)c2c(NC3CCCCC3)ccc(Nc3ccc(S(=O)(=O)O)cc3)c21	PGE2 EP2 inh 71 (no result: eIF4E-4G inh, PERK inh)
COc1ccc2cc(CN(C3CCCCC3)C(c3nnnn3C(C)(C)C)C(C)C)c(=O)[nH]c2c1 (centres undefined)	none (no result: eIF4E-4G inh, PERK inh)
COc1ccc(-c2ccc([C@H]3[C@@H]4C=CCC[C@@]4(C)C(=O)N3Cc3ccccc3)c(F)c2)cc1	none (no result: PERK inh)
O=C(COc1ccccc1)Nc1ccc(S(=O)(=O)N2CCOCC2)cc1	PGE2 EP2 inh 52
CCn1c2ccccc2n2c(=O)n(CC(=O)NC34CC5CC(CC(C5)C3)C4)nc12	none (no result: eIF4E-4G inh, PERK inh)
CCCCOC(=O)CNc1n[nH]c(=S)[nH]c1=O	PGE2 EP2 inh 114
CCOC(=O)c1sc2ccccc2c1NC(=O)c1coc2ccccc2c1=O	none
CC1(c2ccccc2)CC(C)(C)N2C(=O)Cc3cccc1c32 (centres undefined)	EP2 mod 62
CC12CC3(C)CC(C)(C1)CC(C(=O)NC(=S)N1CCCC1)(C2)C3	eIF4E-4G inh 32
CCCn1c(=O)c(C(=O)Nc2ccccc2OC)c(O)c2ccccc21	EP2 mod 67 (no result: eIF4E-4G inh, PERK inh)
COc1ccc2cc(C#N)c(SCC(=O)NC3CCCCC3C)nc2c1 (centres undefined)	EP2 mod 77 (no result: eIF4E-4G inh, PERK inh)
CCOc1ccc(NC(=O)C2CC(=O)N(c3ccc(OC)cc3)C2)cc1 (centres undefined)	none (no result: eIF4E-4G inh, PERK inh)
COc1cc(C)c(C(C)C)cc1S(=O)(=O)N1CCCC1	none (no result: eIF4E-4G inh, PERK inh)
O=C(O)c1ccc(CS(=O)c2cccc(C(F)(F)F)c2)o1 (centres undefined)	PERK inh 3.7
C[C@]12CC[C@H](O)C[C@@H]1CC[C@H]1[C@H]2CC[C@]2(C)[C@@H]1CC[C@H]2c1cc(C(F)(F)F)n[nH]1	PGE2 EP2 inh 55 (no result: eIF4E-4G inh, PERK inh)
CCc1nn(CC(=O)NC(C)C)c(=O)c2cc3oc(C)cc3n12	none (no result: PGE2 EP2 inh, eIF4E-4G inh, PERK inh)
Cc1c(Cl)cccc1NC(=O)C[C@H]1Sc2ccccc2NC1=O	PGE2 EP2 inh 60 (no result: eIF4E-4G inh, PERK inh)
C=CCn1c(SCC(=O)c2ccc(C)cc2)nc2sc3c(c2c1=O)CCC3	none (no result: eIF4E-4G inh, PERK inh)
Cn1c(=Nc2ccccc2)sc2ccccc21	none
COc1cc(C=O)ccc1OCCOCCOc1ccc(Cl)cc1	none
CC(=O)c1sc(-c2ccccc2)cc1NS(=O)(=O)c1ccccc1	PGE2 EP2 inh 81
CCCCOC(=O)C(C)Nc1n[nH]c(=S)[nH]c1=O (centres undefined)	none
O=S(=O)(Nc1ccccc1N1CCCCC1)c1ccc(F)cc1	PERK inh 3.2
CCc1c(C)c(C#N)c2[nH]c3ccccc3n2c1=S	eIF4E-4G inh 33
CC(=O)c1ccc(NC(=O)c2ccccc2Sc2ncnc3sc(C)c(C)c23)cc1	none
CCOc1ccc2cc(C3CC(c4ccco4)=NN3S(C)(=O)=O)c(=O)[nH]c2c1 (centres undefined)	eIF4E-4G inh 36
O=C(CN1C(=O)c2cccc3cccc1c23)Nc1ccccc1C(=O)NC1CCCCC1	EP2 mod 76 (no result: eIF4E-4G inh, PERK inh)
Cc1cc(C)c2c(=O)n(CC(=O)Nc3cccc(Cl)c3C)sc2n1	PGE2 EP2 inh 44
COc1ccc([C@@H]2CCN(C(=O)CCn3nc(C)cc3C)C[C@H]2O)cc1	none (no result: PGE2 EP2 inh, eIF4E-4G inh, PERK inh)
Cc1cc(C)c2nc3c(c([C@H](O)[C@@H]4CCCCN4)c2c1)CC/C3=C\c1ccc(Cl)cc1	PGE2 EP2 inh 50 (no result: eIF4E-4G inh, PERK inh)
COc1ccc(NC(=O)/C(Cl)=C(/Cl)S(=O)Cc2ccccc2Cl)cn1 (centres undefined)	PGE2 EP2 inh 52
N=C(c1ccc2ccccc2c1)c1ccccc1Cc1ccccc1	none (no result: eIF4E-4G inh, PERK inh)
COc1ccc(C2CC(C(F)(F)F)n3ncc(C(=O)O)c3N2)cc1OC (centres undefined)	none
COc1cccc(OC)c1C(=O)Nc1cc(C)nn1-c1nc2ccccc2[nH]1	none
CS(=O)(=O)c1cnc2ncnn2c1C1CCCN(C(=O)CCc2ccco2)C1 (centres undefined)	none (no result: PGE2 EP2 inh, eIF4E-4G inh, PERK inh)
CCC(=O)NC(=S)Nc1cc(C(=O)O)ccc1OC	none
CCOc1ccc(C2C(C(=O)c3ccco3)=C(O)C(=O)N2CCCn2ccnc2)cc1 (centres undefined)	none
O=C(C1CCCCC1)N1CCCc2cc(C(O)CN3CCCCC3)ccc21 (centres undefined)	none (no result: eIF4E-4G inh, PERK inh)
NC1=NC(=O)/C(=C\c2ccsc2)S1	eIF4E-4G inh 63
CCCCCCCCn1ccc(=N)cc1	none
CCc1ccc(-c2csc(NC(=O)C3CCCO3)c2C(=O)OC(C)C)cc1 (centres undefined)	none
CC1CCCN(c2nc3c(c(=O)[nH]2)CN(Cc2ccccc2O)CC3)C1 (centres undefined)	none (no result: eIF4E-4G inh, PERK inh)
Cc1cc2nc(SCC(=O)N(C)C)c3c(c2cc1C)CCCC3	EP2 mod 62
COc1ccc(C(c2nnnn2C(C)(C)C)N2CCN(c3ccccc3)CC2)cc1OC (centres undefined)	none (no result: eIF4E-4G inh, PERK inh)
COc1ccc2nc3sc(C(=O)N4CCCCCC4)c(N)c3cc2c1	none (no result: eIF4E-4G inh, PERK inh)
COC(=O)c1ccc(CCc2cc(O)ccc2O)cc1	PGE2 EP2 inh 47 (no result: eIF4E-4G inh, PERK inh)
C=CC[C@@H]1C=C(C)C[C@H](C)C[C@H](OC)[C@H]2O[C@@](O)(C(=O)C(=O)N3CCCC[C@H]3C(=O)O[C@H](/C(C)=C/[C@@H]3CC[C@@H](O)[C@H](OC)C3)[C@H](C)[C@@H](O)CC1=O)[C@H](C)C[C@@H]2OC	none (no result: EP2 mod, eIF4E-4G inh, PERK inh)
O=C(CSc1nc2ccccc2n1CCc1ccccc1)c1ccc(O)c(O)c1	eIF4E-4G inh 62
COc1ccc2cc(C)c3nn(CC(=O)N(C)C4CCCCC4)c(=O)n3c2c1	none (no result: eIF4E-4G inh, PERK inh)
Nc1nnc(SCc2ccccc2Cl)s1	eIF4E-4G inh 77
CCCNC(=O)C1CCN(S(=O)(=O)c2cc(OC)ccc2OC)CC1	none (no result: eIF4E-4G inh, PERK inh)
COC(=O)c1cn(CC(=O)Nc2ccccc2Cl)c2ccccc12	none (no result: eIF4E-4G inh, PERK inh)
Cc1cc2c(=O)n(CC(=O)NC(C)c3ccc4c(c3)CCC4)cnc2s1 (centres undefined)	none (no result: eIF4E-4G inh, PERK inh)
COc1ccc(OC)c(Nc2nc(=O)c3cccnc3s2)c1	eIF4E-4G inh 32
CCN(c1cccc2ccccc12)S(=O)(=O)c1ccc(Cl)nc1	EP2 mod 65
CC(=O)CSc1ncnc2c1oc1ccccc12	EP2 mod 62
COc1ccc(OC)c2[nH]c(C(=O)N3CCC(O)(c4ccccn4)CC3)cc12	none (no result: PGE2 EP2 inh, eIF4E-4G inh, PERK inh)
CCc1nnc(NS(=O)(=O)c2ccc(NC(=S)NC(=O)/C=C/c3ccc(C(C)C)cc3)cc2)s1	eIF4E-4G inh 64[fluorescence artefact?]
CC(C)Cc1cc(C(=O)NCc2cccs2)no1	PERK inh 3.4
Nc1nc(-c2cccc([N+](=O)[O-])c2)cc(-c2cc(-c3cccc([N+](=O)[O-])c3)nc(N)n2)n1	PGE2 EP2 inh 44 (no result: eIF4E-4G inh, PERK inh)
CC(=O)c1sc(-c2ccccc2)cc1NS(=O)(=O)c1ccc(C)cc1	PGE2 EP2 inh 74
CCCCOC(=O)C(C)Nc1n[nH]c(=O)[nH]c1=O (centres undefined)	PERK inh 2.9
CCSc1nc(C)nc2sc(C)c(C)c12	EP2 mod 69
CCOc1ccc(NC(=O)CSc2nnc(COc3ccccc3)n2C)cc1	none (no result: eIF4E-4G inh, PERK inh)
O=C(COC(=O)CCc1c[nH]c(=O)[nH]1)Nc1ccccc1	none

Source: PubChem
